Whole data set: some 4,500 sequences, median “median log2 fold change of GCK-ALFA target abundance (FLAG IP / Myc IP barcode read proportion)” near 0.078, cut for the lowest 2% near -0.6. This excerpt belongs to a sample that is enriched for the lowest values.
B1: GBRAP_74_6512 (protein)
chain: MEELLAKLKEAAEAKDVDKLVALALEIAETGDKETIEKAAEIVVAFVEANLDTLTPEELEKLSDALATLADKLMELGGDSEVVNRVAETAVALEKKLLAL
B2: GBRAP_52_5860 (protein)
chain: MVEEALEKLRKAVEAMKAGKEEEAEKILKEIVENFDEETILAAAEAFAKEMATATPEEAEAAFRTAEMLGKILEEAGFDEEVVTLIEDTIGAAVARVEAA
B3: GBRAP_139_3742 (protein)
chain: SEMEKKVEEAAKKVAELKDDPEAVADYLTETIASVDEETAEKIARAAVEVLADLPVEERLALDDLILDKLEEAGVDEDKITIVEAELNGGLARHAYAEEL
B4: GBRAP_139_3708 (protein)
chain: SALEEKVAEAKELTKETLENPEESIKKIVELLLSVSEEDLEVVVKAIAETLSEFPLDTAEELADKLLEEVKKRSKDEDKVNIVEAVLNGALARKAYEEEL
B5: GBRAP_80_6860 (protein)
chain: DEARLAAARARLKALLPEAAALIDEVVAIAKELGVPNADIADLLDALAELAEVDPELAKELLEELLEDLREEKEAGDAENALATVRGYAGEALMEAEELE
B6: GBRAP_95_7064 (protein)
chain: EEDLEIAEDLIDTAEDLVEIGLYEQAARAAKAAVEELKEIGYTGELALRAAEVLVKVAEATGNEEAAELAKEVLEEIRKAGGDEKKIEELEKRLEKALKK
B7: GBRAP_52_6171 (protein)
chain: SAEKARKMAEELLEAIKAGDEEKVKKILEEIAKNYTDEEIAAMLREVAKRVPSLSPEDQERVVEAALELEDIAVKAGHDENVLQIEVARVAAAAYDALQA
B8: GBRAP_53_6396 (protein)
chain: AEKEIKEGLKELEALIKRVKADPTLDPKEVAKEASALFKALVAAGAPEEELVKLAKELAEAVKAKGLGVEVSTALAKAAAEAGAEEVQYVFTEAAVEDLE

target: GABARAP, O95166; test: median log2 fold change of GCK-ALFA target abundance (FLAG IP / Myc IP barcode read proportion) (log2 ratio); each designed protein is fused to an ALFA-tag nanobody in HEK293 cells to bring the named protein to FLAG-tagged glucokinase (GCK); Myc marks an untargeted standard; higher = target protein stabilised (more abundant); settings: target protein: 3xFLAG-MCP-GCK-ALFA reporter; HEK293 landing pad (RPLP)
Method: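 LABEL-seq trans screen in HEK293 landing-pad cells. Each de novo designed 100-aa effector handle, binding the indicated effector (E3 ligase, DUB or autophagy protein), is fused to a constant NbALFA target handle and induced with 2 ug/mL doxycycline. A FLAG-MCP-GCK-ALFA target and a Myc-MCP standard reporter were transfected, and after 48 h circRNA barcodes were recovered by anti-FLAG and anti-Myc IP and sequenced. The value is the median across barcodes (at least 3 per design) of log2(FLAG/Myc read-proportion ratio), with the two transfection replicates pooled. Negative values mean degradation and positive values mean stabilisation of the target.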

Sequence of GABARAP, O95166 (O95166 whole entry, the tested form may be a part): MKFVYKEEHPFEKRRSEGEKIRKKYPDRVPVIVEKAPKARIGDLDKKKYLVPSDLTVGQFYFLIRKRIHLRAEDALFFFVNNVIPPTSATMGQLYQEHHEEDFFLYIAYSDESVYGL

| Binder | median log2 fold change |
| --- | --- |
| B1 | 0.23 |
| B2 | 0.165 |
| B3 | 0.187 |
| B4 | 0.163 |
| B5 | -0.593 |
| B6 | 0.373 |
| B7 | -0.631 |
| B8 | 0.274 |
